# A number with no mark means an inactive call.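 The calls were made as follows: active = Lowers HeLa cell ATP signal, with fitted half-maximal potency at most twice the top tested dose in every run; inconclusive = runs disagree, or fits flat mid-range or poor; inactive = every run inactive, including signal rising.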
# Test: cervical carcinoma cell viability loss – CellTiter-Glo luminescence, dry powder, set 3, cytotoxicity control, dose response (AID 1117294)
# Details: HeLa viability, ATP luminescence (CellTiter-Glo), 72 h
structure (smiles),measurement,setting,value
COc1ccc(C(=O)O)cc1S(=O)(=O)Nc1cccc(N2CCCCC2)c1C(F)(F)F,max activity,,15.2%
O=S(=O)(O)c1ccc(N2N=C(c3ccccc3)CC2c2ccccc2)cc1 (stereo not drawn),max activity,at 0.0015 µM,-32.4%
COc1ccc(C(=O)O)cc1S(=O)(=O)Nc1cc(C(F)(F)F)ccc1N1CCOCC1,max activity,at 0.003 µM,-16.9%
COc1ccc(C(=O)O)cc1S(=O)(=O)Nc1cc(C(F)(F)F)ccc1N1CCCCC1,max activity,at 0.0235 µM,-13.4%
same,max activity,at 12 µM,-15.9%
COc1ccc(C(=O)O)cc1S(=O)(=O)Nc1cc(C(F)(F)F)ccc1N(C)C,max activity,at 6 µM,-19%
COc1ccc(C(=O)O)cc1S(=O)(=O)N1CCN(c2ccc(C(F)(F)F)cc2N)CC1,max activity,at 12 µM,-20.1%
COc1ccc(C(=O)Nc2cccc(C(F)(F)F)c2)cc1S(=O)(=O)O,max activity,at 26 µM,-20.5%
